This excerpt belongs to a sample that is enriched for hits.
RBX1-CUL1 inh: blocks human RBX1-Cullin-1 di-ubiquitin formation. in vitro K48 di-Ub FRET, acceptor:donor ratio, 45 min. inhibition, % at 10 µM. AID 1347404. actives 0.6% (n = 140,000). P62877+Q13616; in the data active means inhibition above about 25%
Target sequence (P62877 whole entry, looked up): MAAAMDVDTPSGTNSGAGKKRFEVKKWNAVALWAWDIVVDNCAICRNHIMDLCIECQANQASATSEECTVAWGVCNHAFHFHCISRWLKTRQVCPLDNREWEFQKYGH
Target sequence (Q13616 whole entry, looked up): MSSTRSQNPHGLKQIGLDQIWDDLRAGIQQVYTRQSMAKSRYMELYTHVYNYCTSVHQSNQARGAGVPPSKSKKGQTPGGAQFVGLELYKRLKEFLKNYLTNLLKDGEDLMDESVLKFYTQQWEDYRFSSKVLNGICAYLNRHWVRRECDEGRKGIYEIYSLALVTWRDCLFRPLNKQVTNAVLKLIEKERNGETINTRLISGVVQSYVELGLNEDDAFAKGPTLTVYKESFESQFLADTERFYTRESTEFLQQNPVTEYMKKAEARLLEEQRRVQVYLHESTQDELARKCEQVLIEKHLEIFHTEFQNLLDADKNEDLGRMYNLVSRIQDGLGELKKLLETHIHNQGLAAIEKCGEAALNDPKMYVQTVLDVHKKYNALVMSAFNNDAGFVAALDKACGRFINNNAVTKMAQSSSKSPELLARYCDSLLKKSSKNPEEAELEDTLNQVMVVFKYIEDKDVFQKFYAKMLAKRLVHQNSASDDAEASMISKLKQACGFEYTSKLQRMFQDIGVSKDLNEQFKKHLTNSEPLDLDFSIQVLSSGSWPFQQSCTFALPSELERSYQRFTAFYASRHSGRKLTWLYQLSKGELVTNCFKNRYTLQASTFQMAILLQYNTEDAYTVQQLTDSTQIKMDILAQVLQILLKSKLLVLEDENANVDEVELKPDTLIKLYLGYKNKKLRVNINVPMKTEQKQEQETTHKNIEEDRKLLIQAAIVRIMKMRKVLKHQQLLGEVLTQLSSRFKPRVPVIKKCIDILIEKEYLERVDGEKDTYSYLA
Numbers without * were called inactive.

SMILES	RBX1-CUL1 inh
Cc1cc(/C=C2/SC(=S)N(CC(=O)O)C2=O)c(C)n1-c1ccccc1	15.8
OC(c1ccccc1F)c1ccccc1F	1.4
C=CCNC(=S)NS(=O)(=O)c1cnccc1Nc1cccc(Cl)c1	9.1
O=C1NN(c2ccc(Cl)cc2)C(=O)/C1=C/c1cc(Br)cc([N+](=O)[O-])c1O	85.1*
CCC(CC)NC(=O)C1CCN(C(=O)c2ccccc2F)CC1	-0.5
Nc1ccc(Br)c2cccnc12	62.3*
CCc1ccc(C2C(C(=O)c3ccc4c(c3)CC(C)O4)C(=O)C(=O)N2CCOC)cc1 (configuration not stated)	14.8
Cc1ccc(C2C(C(=O)c3ccc(OCc4ccccc4)c(C)c3)C(=O)C(=O)N2CCN(C)C)cc1 (configuration not stated)	72.0*
CN(C)CCCn1c(-c2ccccc2)csc1=Nc1ccccc1	2.6
Cc1cc2c3c(c1)C1C=CCC1C(c1ccc(Br)cc1)N3CC1CC=CC21 (configuration not stated)	-5.4
Cc1ccccc1NC(=O)CN1C(=O)S/C(=C\c2ccc(-c3cc(C(=O)O)ccc3Cl)o2)C1=O	27.6*
Cc1ccc(C)c(-c2[nH]c3c(c2-c2c(-n4cccc4)n(C)c(=O)n(C)c2=O)c(=O)n(C)c(=O)n3C)c1	9.4
Cc1cc2c(c(=O)o1)C(c1cccnc1)C(C#N)C(=N)O2 (configuration not stated)	0.9
COC(=O)c1ccccc1NC(=O)COc1ccc(C2CCCCC2)cc1	-4.1
O=C1N=C(Cc2ccc(-c3ccc(Cl)c(Cl)c3)o2)C(=O)N1Cc1ccccc1	-7.7
Cc1cc(N2C(=O)C(=O)C(C(=O)c3cccs3)C2c2ccc(C(C)(C)C)cc2)no1 (configuration not stated)	6.0
O=C(O)CSc1nnc2c(n1)OC(c1ccc(Cl)cc1)Nc1ccccc1-2 (configuration not stated)	-5.8
CNCc1cc(Br)ccc1OC	2.7
Cc1nc(NC(N)=NC(=S)Nc2ccccc2)nc2ccccc12	-2.2
CCN(CC)c1ccc(/C=C2\C(=O)NN(c3ccc(Cl)c(Cl)c3)C2=O)cc1	1.9
CCOC(=O)c1ccc(NC(=O)CN2C(=O)S/C(=C/C(C)=C/c3ccccc3)C2=O)cc1	6.6
CCOC(=O)C1=CN(c2ccc(F)cc2)C=C(C(=O)OCC)C1c1cccc(Cl)c1	-3.3
Cn1cc(CN2CCC(CO)(Cc3ccccc3Cl)CC2)cn1	17.8
COc1ccc(CNC(=O)CSc2ncc3c(n2)-c2cc(Cl)ccc2N(Cc2ccccc2)S3(=O)=O)cc1	2.5
C(=N\N(c1ccccc1)c1ccccc1)/c1ccco1	0.8
SMILES	RBX1-CUL1 inh
O=c1[nH]cccc1I	65.9*
CCc1cccc(C)c1NS(=O)(=O)c1cc2[nH]c(=O)c(=O)[nH]c2cc1C	43.5*
O=C(NCCC1=CCCCC1)c1ccco1	3.8
CCOc1cc(/C=C2/C(=O)NN(c3ccc(Cl)cc3)C2=O)cc(I)c1OC	38.7*
O=c1[nH]nnc2c1sc1nc3c(c(-c4ccc(Cl)cc4)c12)CCCC3	2.9
N#Cc1cscc1Br	1.2
CC(=O)Nc1ccc(-n2c(C)ccc2C)cc1	2.2
Cc1nc(-c2ccc(CN3CCSCC3)cc2)[nH]c(=O)c1-c1ccccc1	-2.0
O=C1NCCN(c2nc3nonc3nc2N2CCCCC2)C1Cc1ccccc1 (configuration not stated)	-2.6
CCCCCCCC1=NN2C(=N)/C(=C/c3ccc(-c4cccc(C(=O)O)c4)o3)C(=O)N=C2S1	96.8*
Cc1ccc(NC(=O)CCc2ccc(S(=O)(=O)NC(C)c3ccccc3)cc2)cc1 (configuration not stated)	2.1
O=C1ON=C(c2ccccc2)/C1=C/c1ccc(Br)s1	-5.4
O=C(O)CSc1ccc(Cl)cc1	1.3
C(=C1Sc2ccccc2S1)c1ccco1	57.3*
Cc1ccccc1CN1CCC(C(=O)N2CCc3ccccc32)CC1	4.5
COC(=O)c1c(-c2ccccc2)[nH]c(-c2ccc(Cl)cc2)c1C(=O)OC	-1.0
CC1CN(CCC(=O)NCCCOc2cccnc2)Cc2cc(Cl)ccc2O1 (configuration not stated)	-3.4
O=S(Cc1ccccc1F)c1nc(Cl)ns1 (configuration not stated)	0.7
COc1ccc(C(=O)Nc2ccc3c(c2)C(=O)N(C2CCCCC2)C3=O)cc1	11.1
CC1CCN(Cc2c(O)ccc3c(=O)c(-c4ccc(Cl)cc4Cl)coc23)CC1	5.6
COc1cccc(C2SCCCS2)c1O	8.2
O=C1OC2(CCCCC2)OC(=O)C1=Cc1ccc(Nc2ccc(F)cc2)o1	4.0
CCOC(=O)c1nnn2c3ccccc3c(=O)n(CC(=O)c3ccc(Cl)cc3)c12	5.7
Cc1ccc(COc2ccccc2/C=C2\C(=O)NN(c3ccccc3)C2=O)cc1	13.8
Cc1c(CC(=O)NCc2ccon2)c2c(n1CCc1ccccc1)CCCC2=O	28.9*
SMILES	RBX1-CUL1 inh
N#CCN(CC#N)C(=O)c1cccc([N+](=O)[O-])c1	-14.0
O=c1[nH]cccc1-c1ccc[nH]c1=O	5.2
O=C1C(Cl)=C(N2CCN(S(=O)(=O)c3ccc(F)cc3)CC2)C(=O)c2ccccc21	63.9*
COc1cc(CC2=NC(=S)N(c3ccc(C)c(C)c3)C2=O)ccc1O	7.5
CCCC(=O)N(c1ccc2oc(C)c(C(C)=O)c2c1)S(=O)(=O)c1ccc(F)cc1	6.9
N#Cc1c(SCC(=O)c2ccc(F)cc2)nc2c(c1-c1cccnc1)CCC2	4.5
COc1ccc(N2CCN(S(=O)(=O)c3ccc(Br)cc3)CC2)cc1	-6.1
Cc1cccc(OCC(=O)NNc2ccc([N+](=O)[O-])cc2[N+](=O)[O-])c1	30.5*
CN1C(=O)/C(=C/c2ccc(-c3ccc(C(=O)O)cc3)o2)SC1=Nc1ccc(C(=O)O)cc1	28.5*
CC(C)NC(=O)CSc1nc(-c2ccccc2)cc(-c2cccs2)c1C#N	-1.1
O=C(NNC(=O)c1cc2cc(Br)ccc2oc1=O)c1ccncc1	5.4
Cc1ccc(N=C2S/C(=C\c3ccc(OCC(=O)O)cc3)C(=O)N2c2ccc(C)c(C)c2)cc1C	88.5*
COCCCN1C(=O)CC(CC(=O)N2CCCC(C(=O)CC(C)C)C2)(c2ccccc2OC)C1=O (configuration not stated)	7.2
NC(=O)c1c(NC(=O)/C=C/c2ccc3c(c2)OCO3)sc2c1CCCCC2	3.4
CCOC(=O)N1CC=C2C(C#N)C(=N)C(C#N)(C#N)[C@H](c3cccc(F)c3)[C@H]2C1 (some centres not stated)	6.4
COc1ccc(-n2c(C)nnc2SCC(=O)NNC(=O)c2ccc(Br)cc2)cc1	-0.1
COc1cc(/C=C2\C(=O)N(c3ccc(S(N)(=O)=O)cc3)N=C2C)cc(Br)c1OCC(C)C	-4.1
O=S1(=O)c2ccccc2C2C1C1c3ccccc3S(=O)(=O)C21 (configuration not stated)	1.1
O=C1NC(=S)N(c2ccc(Br)cc2)C(=O)/C1=C/c1ccc(F)cc1	-0.4
COc1ccc(Cn2nnc3c2C(=O)c2nnn(Cc4ccc(OC)cc4)c2C3=O)cc1	45.1*
O=S(=O)(NCc1ccc2c(c1)OCO2)c1cccc(F)c1	2.7
Cc1nsc2nc3c(F)c(F)c(N[C@@H](C)c4ccccc4)c(F)c3cc12	8.7
